# Compounds with a hit are over-represented: about 8.1% of the library has one in this group of screens.
# ELG1 repair inh = blocks ELG1-dependent DNA repair in HEK293T cells. HEK293T ELG1-luciferase reporter, luminescence, 16 h; DNA damage induced by 5-fluorouridine. Potency, µM (top dose mostly 46.1 µM), for inactives: at the highest dose activity change, negative = inhibition, actives largely listed as inhibitors. 330,000 tested, 2.3% active. AID 504467; further: on the % scale 0 is the no-effect control and ±100 the full control effect; nearly all actives have a fitted effect of over 55% in size
#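 Quantitative HTS, concentration-response format. 2,000 cells/well co-treated with 5-fluorouridine and compound, 16 hr in 5% CO2 at 37 °C; ONE-Glo luminescence read after 30 min.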
# KB-V1 MDR tox = kills drug-selected multidrug resistant KB-V1 cells. KB-V1 MDR cells viability, CellTiter-Glo, 72 h. Potency, µM (top dose mostly 46.1 µM), most hits filed as cytotoxic. 400,000 tested, 3.4% active; further: on the % scale 0 is the no-effect control and ±100 the full control effect; nearly all actives have a fitted effect of over 60% in size
#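 Compound-treated KB-V1 multidrug-resistant cells, 72 h, 37 degrees C; viability by CellTiter-Glo. Fitted qHTS curves give the values.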
# SW480 rereplic = induces DNA re-replication in SW480 colon adenocarcinoma cells; SW480 DNA re-replication, Hoechst DNA content imaging, 48 h; Potency, µM (top dose mostly 46.1 µM), without a hit: at the top dose re-replication activation, hits mostly activators; 340,000 tested, 1.8% active; further: % of control where 0% means no effect; nearly all actives have a fitted effect of over 55% in size
#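 Readout is total intensity of Hoechst-stained nuclei, excited at 405 nm and collected at 500-530 nm. Compound treatment lasted 48 hr at 37 C in 5% CO2 before staining.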
# MCF10A rereplic = inducers of DNA re-replication in MCF 10A breast cells | Potency, µM (titrated, usually from 46.1 µM), without a hit: at the highest dose activity, positive = re-replication, actives largely listed as activators | MCF 10A DNA re-replication, Hoechst nuclear intensity, 48 h | 350,000 tested, 2.9% active; further: % of control where 0% means no effect; nearly all actives have a fitted effect of over 50% in size
# KB-3-1 tox = KB-3-1 parental cell cytotoxicity. KB-3-1 viability, CellTiter-Glo ATP luminescence, 72 h. Potency, µM (top dose mostly 46.1 µM), hits mostly cytotoxic. 400,000 tested, 1.4% active; further: on the % scale 0 is the no-effect control and ±100 the full control effect; nearly all actives have a fitted effect of over 60% in size
#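 KB-3-1 cells, DMEM (no phenol red) + 10% FBS; compound by pin transfer, 72 h, 37 °C. Readout: CellTiter-Glo luminescence after 10 min. Data normalized, curve-fitted.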
# An asterisk follows results filed as active; i = inactive; u = inconclusive; x = not tested or not shown; [ ] = another dose, or the depositor's remark. The call rests on the fitted dose curve; in most records, active means well fitted curve in the direction sought with a large enough effect; inconclusive means small, poorly fitted or top-dose-only effect, or another doubt; inactive means no such curve, though single readings can be large; an effect the other way counts as inactive or inconclusive. Potency means the concentration at half of the fitted maximal effect.
SMILES,ELG1 repair inh,KB-V1 MDR tox,SW480 rereplic,MCF10A rereplic,KB-3-1 tox
O=C(Nc1c[nH]c(=O)[nH]c1=O)c1ccccc1Cl,0%,16µM*,-2%,u,u
OC1CCCN(c2c3c(nc4cc(-c5cccc(F)c5)nn24)CCCC3)C1 (stereo unspecified),u,i,8%,27%,i
CCN(c1ccccc1)S(=O)(=O)c1ccc(C(=O)N2CCCC(C(F)(F)F)C2)cc1 (stereo unspecified),-2%,u,u,26%,i
COc1cccc(/C=N/Nc2nccnc2Cl)c1O,u,i,0.26µM*,5.8µM*,u
COc1cccc(Cn2nc(SC)c(S(=O)(=O)c3ccccc3)c2N(C(C)=O)C(C)=O)c1,x,i,x,x,i
Cc1ccc(CCNc2ncnc3onc(C)c23)cc1,x,i,x,x,2.9µM*
CCOC(=O)CSC1=NC(=O)/C(=C\c2ccc(OC(C)=O)cc2)S1,u,u,u,2.6µM*,u
COc1cccc(-c2cc(=O)c3cc(NC(C)=O)ccc3[nH]2)c1,u,i,16µM*,23µM*,i
CN(C)S(=O)(=O)c1ccc(NC(=O)c2cc(F)c(F)cc2Cl)cc1,16%,23µM*,-6%,-7%,i
OCCNc1nc(Nc2cccc(O)c2)nc2ccccc12,u,i,-24%,-4%,i
Cc1cccc2c1-c1sc(C(=O)NCCCN3CCN(c4ccccc4F)CC3)cc1CO2,x,i,x,x,i
Cc1ccc(S(N)(=O)=O)cc1NC(=O)c1c(-c2c(Cl)cccc2Cl)noc1C,x,i,x,x,i
CCOC(=O)c1sc(-c2ccc(Cl)cc2Cl)nc1O,-1%,i,21µM*,u,i
CCOc1ccc(NC(=O)c2cc3c(C)nc4ccccc4c3o2)cc1,8.2µM*,i,0%,2%,u
CC(=O)c1cccc(-c2ccnc3c2CC(C(=O)NCCC(F)(F)F)O3)c1 (stereo unspecified),x,u,x,x,7.3µM*
COC(=O)CSC1=C(C#N)C(c2ccc(F)cc2)CC(=O)N1 (stereo unspecified),-12%,i,-3%,1%,i
COc1ccc(C)cc1NC(=O)N1CC(C)Sc2ccccc21 (stereo unspecified),x,i,x,x,i
COc1ccc(N2CCN(C(=O)C3=NNC(=O)CC3)CC2)cc1,-6%,i,0%,u,i
Cc1cc(-c2ccc(F)cc2)n2ncc(-c3ccccc3)c2n1,x,i,x,x,i
CC1(C)CC1C(=O)Nc1ccc([N+](=O)[O-])cc1Br (stereo unspecified),u,i,2%,0%,i
CCCCCCCCCCCCCCCC(=O)NCCc1c[nH]c2ccccc12,-12%,i,6%,u,i
CCCOC(=O)c1ccc(Oc2cn[nH]c2-c2ccc(OCC(=O)NN)cc2O)cc1,18µM*,i,-4%,22%,i
N#Cc1c(Nc2ccccc2C(F)(F)F)s[nH]c1=O,6%,i,u,18µM*,i
CN1CCN(c2ccc(Cl)cc2NC(=O)c2ccc(S(=O)(=O)N(C)C)cc2)CC1,9%,i,11µM*,19%,i
CSCC[C@H](NC(=O)OC(C)(C)C)c1nnc(SCc2cccc(F)c2)o1,u,i,-1%,-5%,i
SMILES,ELG1 repair inh,KB-V1 MDR tox,SW480 rereplic,MCF10A rereplic,KB-3-1 tox
O=C(Cc1ccccc1)NCC(=O)Nc1ccccc1Br,u,i,-7%,-1%,i
CCCCC(=O)Nc1ccc(NC(=O)C2CC2)nc1,u,i,3%,-4%,i
CCc1ccc(C(C)NC(=S)NCc2ccc(F)cc2)cc1 (stereo unspecified),-6%,i,u,26µM*,u
COc1ccc2c(C)cc(SCC(=O)NC3CCCC3)nc2c1,-4%,i,-3%,8%,i
COc1ccc(-n2c(=O)[nH]c3cc(C(=O)NCCc4ccccc4)ccc3c2=O)cc1OC,21µM*,i,u,1%,i
Nc1ccc(C(=O)OCC(=O)N2c3ccccc3Sc3ccccc32)cc1[N+](=O)[O-],-15%,6.5µM*,-6%,u,u
COc1ccc(Cc2nnc(NC(=O)c3cccc([N+](=O)[O-])c3C)s2)cc1,2%,21µM*,-9%,29%,i
CC(=O)c1cccc(NS(=O)(=O)c2cc(-c3onc(C)c3C)ccc2C)c1,x,u,x,x,15µM*
CCOc1ccc(OCC)c(S(=O)(=O)NCCOC23CC4CC(CC(C4)C2)C3)c1,u,u,-11%,u,u
Cc1ccc(C)c(N(C(=O)CNC(=O)c2ccco2)C(C(=O)NC2CCCCC2)c2ccncc2)c1 (stereo unspecified),6%,i,-3%,-7%,i
COc1ccc(/C=C/c2nc3ccccc3n2C)cc1,u,4.1µM*,1%,15%,5.2µM*
O=C(c1ccco1)N(Cc1cc2ccccc2[nH]c1=O)C1CCCCC1,u,i,0%,-3%,i
O=C(N/N=C/C=C/c1ccccc1[N+](=O)[O-])c1cccs1,-11%,u,-8%,u,i
On1onc2c3cc(-c4ccccc4)nc3ccc21,u,15µM*,7.3µM*,8.2µM*,i
CCCC(=O)Nc1ccc2c(c1)COC2=O,-11%,i,-6%,-3%,i
O=C(C1CCN(C2CC(=O)N(c3cccc(Cl)c3)C2=O)CC1)N1CCCCCC1 (stereo unspecified),3%,i,-6%,3%,i
CCCC(=O)NC(c1cccs1)c1cc(Cl)c2cccnc2c1O (stereo unspecified),5%,i,1.3µM*,26%,u
Cc1cccc(-n2c(O)c(C=Nc3ccccc3O)c3ccccc3c2=O)n1,23µM*,i,4%,0%,i
COc1ccc(CN2CCC(CO)(CCOc3ccccc3)CC2)c(OC)c1C,-7%,i,-4%,13%,i
Cc1ccc(Nc2nc(N)nc(CSC(=S)N3CCOCC3)n2)c(C)c1,u,8.2µM*,-48%,10%,i
COc1cnc(-c2ccccn2)nc1Oc1cccc(Cl)c1,u,6.5µM*,3%,1%,i
O=C(Nc1ccc(N2CCOCC2)c(Cl)c1)c1cc2ccccc2o1,u,u,3%[9.22 µM],13µM*,u
CC(C)c1ccc(NC(=O)C2CCC(CNC(=O)[C@@H]3Cc4ccccc4CN3)CC2)cc1 (stereo partly specified),u,u,u,15µM*,i
